According to the supplement of paper PMC9950053:
Where a name gives a salt, the structure may show the parent alone.

system: Danio rerio larvae (5 dpf); experiment: habituation (activity change first vs second 5 min of 1-s interval sound, period 17) minus DMSO control (percentage points); higher = larger habituation measure than DMSO larvae; conditions: 10 µM; exposure time: 3 h pre-incubation + 3 h imaging
Method: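 Wild-type 5 dpf zebrafish larvae (n=48 per drug, 96-well plates, 28.5 °C) were exposed to Tocris FDA-approved library compounds at 10 µM (0.1% DMSO) for 3 h before and 3 h during imaging. Images were taken every 6 s during visual and acoustic stimuli, and larvae were tracked with Z-LaP Tracker. Each measure is the treated-group mean minus the DMSO control mean (n=844), in percentage points. This mapping covers compounds with 5-character plate codes.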

Row | SMILES | habituation
1 | COc1ccc(C(CN(C)C)C2(O)CCCCC2)cc1 (stereo unspecified) [Venlafaxine hydrochloride] | -5.52
